Source: PubChem (National Center for Advancing Translational Sciences (NCATS))
The list is not random: actives were taken first. Their share in the collection is about 10%.
CCT modulator: High-Throughput Screening for Modulators of Cytosolic Chaperonin Activity; purified chaperonin ATPase assay, HTRF ADP detection, 30 min; activity change, % (no concentration beside the values), hits read low; hit rate 0.3% among 360,000; AID 651819, 2012; in the data active = activity change below about -30%
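First, chaperonin was dispensed at 40 nM or 20 nM final depending on batch activity. Next, compounds were pinned at 76 uM and ATP added at 10 uM. After 30 min at 37 °C, ADP detection reagents ran 30 min at ambient temperature.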
PLK1 PBD inh: qHTS for Inhibitors of PLK1-PDB (polo-like kinase 1 - polo-box domain): Primary Screen | Potency, µM, for the others: max response, negative = inhibition, hits mostly inhibitors | AID 720504, 2013 | hit rate 2.8% among 360,000 | Serine/threonine-protein kinase PLK1 (Homo sapiens), P53350 | Plk1 PBD binding of FITC phosphopeptide, fluorescence polarization; also: potency is read from the fitted curve at half-maximal effect; series mostly up to about 57 µM; nearly all actives have a fitted effect of over 65% in size
Target sequence (P53350 whole entry, looked up, the tested form may be a part): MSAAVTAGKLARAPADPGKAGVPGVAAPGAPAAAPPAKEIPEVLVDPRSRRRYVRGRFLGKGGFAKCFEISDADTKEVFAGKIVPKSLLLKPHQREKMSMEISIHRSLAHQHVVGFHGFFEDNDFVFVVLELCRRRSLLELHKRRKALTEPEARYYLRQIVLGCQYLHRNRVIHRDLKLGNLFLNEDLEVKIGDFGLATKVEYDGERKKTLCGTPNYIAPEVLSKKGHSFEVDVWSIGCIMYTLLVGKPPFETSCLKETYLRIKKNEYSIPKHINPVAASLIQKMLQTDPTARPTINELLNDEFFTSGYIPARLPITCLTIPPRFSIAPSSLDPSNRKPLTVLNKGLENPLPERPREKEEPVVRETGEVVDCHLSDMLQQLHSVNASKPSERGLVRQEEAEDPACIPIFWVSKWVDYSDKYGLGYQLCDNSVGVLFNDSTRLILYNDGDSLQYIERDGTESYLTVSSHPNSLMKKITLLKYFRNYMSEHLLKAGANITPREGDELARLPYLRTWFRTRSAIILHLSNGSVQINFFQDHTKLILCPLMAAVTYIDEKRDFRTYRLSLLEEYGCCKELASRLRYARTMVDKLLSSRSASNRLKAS
VDR inh: Inhibitors of the vitamin D receptor (VDR): qHTS; Vitamin D3 receptor (Homo sapiens), P11473; VDR-SRC2-3 peptide fluorescence polarization, 2 h; Potency, µM, inactives show max response, negative = inhibition, hits mostly inhibitors; hit rate 0.93% among 400,000; also: potency is read from the fitted curve at half-maximal effect
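After 23 nl compound addition and a short centrifugation, plates sat for 2 hours at ambient temperature; polarization of fluorescence then indicated loss of VDR binding to peptide SRC2-3.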
Sfp inh: qHTS Assay for Inhibitors of Bacillus subtilis Sfp phosphopantetheinyl transferase (PPTase) | 4'-phosphopantetheinyl transferase ffp (Bacillus subtilis), Q9F4F7 | Biochemical Sfp PPTase activity, qHTS | Potency, µM, inactives show largest response in the series, negative = inhibition, hits mostly inhibitors | hit rate 3.5% among 310,000;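 also: the enzyme is Sfp with the accession as filed and its product quenches rhodamine fluorescence; potency is read from the fitted curve at half-maximal effect; 0% = enzyme reaction without inhibitor and -100% = no enzyme wells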
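Reaction rates are the 30-min fluorescence difference (ex 525, em 598 nm) in wells containing 15 nM Sfp, 5 uM rhodamine-CoA and 12.5 uM BHQ-2-YbbR at pH 7.6 with 10 mM MgCl2.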
G9a block: qHTS Assay for Inhibitors of Histone Lysine Methyltransferase G9a | Histone-lysine N-methyltransferase EHMT2 (Homo sapiens), Q96KQ7 | G9a H3K9 monomethylation, AlphaScreen, 2 h | Potency, µM (series often up to 102 µM), for the others: at the top dose activity, negative = inhibition, usual class: inhibitors | hit rate 8.8% among 350,000 | AID 504332, 2011; also: potency is read from the fitted curve at half-maximal effect; nearly all actives have a fitted effect of over 75% in size
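AlphaScreen detection with an anti-monomethyl H3K9 antibody quantified product after a 2 h room-temperature reaction containing 500 nM biotinylated H3K9 peptide, 20 µM SAM and 20 nM enzyme, which had been preincubated 15 min with compound.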
Mm-Cpn inhibitor: Inhibitors of TCP-1 ring complex (TRiC) of Methanococcus maripaludis (MmCpn): qHTS. purified Mm-Cpn ATPase, ADP Transcreener TR-FRET. Potency, µM (doses to about 76.9 µM), for inactives: at the highest dose activity, negative = inhibition, actives largely listed as inhibitors. AID 504842, 2011. hit rate 0.031% among 330,000. Chaperonin Mm-Cpn (Methanococcus maripaludis); also: potency is read from the fitted curve at half-maximal effect; nearly all actives have a fitted effect of over 80% in size
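TR-FRET (320 nm excitation; 590 and 665 nm emission) reports ADP made from 10 uM ATP by 25 nM enzyme; compounds were preincubated 10 min, reaction run 30 min, both at 37°C.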
* marks the source's active call; other numbers are inactive results; ? = inconclusive; nt = no result given; [ ] = dose if it differs, or a comment. Unless noted, calls follow the shape of the dose curve; as a rule, active = well fitted curve in the direction sought with a large enough effect; inconclusive = small, poorly fitted or top-dose-only effect, or another doubt; inactive = no such curve, though single readings can be large; an effect the other way counts as inactive or inconclusive. Unless noted, % is scaled to controls: 0 for no effect and ±100 for the full control effect.

SMILES	CCT modulator	PLK1 PBD inh	VDR inh	Sfp inh	G9a block	Mm-Cpn inhibitor
Clc1ccc(-c2cn3cc(Br)ccc3n2)cc1Cl	2	-3%	5%	-5%	?	?
CC(=O)Nc1ccc2nc(C3CC3)n(Cc3ccc(Cl)cc3)c(=O)c2c1	-1	5%	-5%	7%	16%[59 µM]	-4%
Cc1cccc(NC(=O)c2sc3nc4c(cc3c2N)CN(C(C)C)CC4)c1	nt	nt	-13%	nt	14µM*	nt
COc1cccc(CNCc2cccnc2)c1OCc1ccccc1	1	1%	1%	9%	79µM*	-2%
COc1cccc(C=Nc2cc(C(C)C)c(O)cc2C)c1O	-5	-22%	50µM*	nt	nt	nt
CCOC(=O)c1ccccc1NC(=O)N1CCCn2nc(C)cc21	nt	nt	-5%	nt	-3%[59 µM]	nt
CC1=C(C(=O)OCc2ccccc2)C(c2ccc([N+](=O)[O-])cc2)NC(=O)N1CCCC(=O)O (stereo unspecified)	0	0%	-3%	-13%	45µM*	-7%
CCC(=O)c1ccc(OCC(=O)O)c(OC)c1	0	3%	9%	14%	79µM*	-2%
O=C1C([N+](=O)[O-])=C(O)c2cccc3cccc1c23	nt	nt	nt	8.9µM*	1.3µM*	-11%
CC(O)CSc1nc2c(c(=O)[nH]c(=O)n2C)n1Cc1ccccc1 (stereo unspecified)	2	-1%	-16%	16%	10%	0%
O=C(c1ccc(CSCc2ccccc2F)o1)N1CCN(c2ccc(N3CCOCC3)nn2)CC1	-2	-23%	-1%	-22%	40µM*	-3%
CCN(CC)c1cc(C)c2cc(NC(=O)/C=C/c3ccc(C)cc3)ccc2n1	nt	nt	-15%	nt	-2%[59 µM]	nt
Cc1ccc(Nc2ccc(C(F)(F)F)cc2[N+](=O)[O-])cc1	0	-5%	-21%	15%	3.2µM*	-1%
CCOc1ccc(-c2nnc(SCC(=O)NCc3ccc(Cl)cc3)o2)cc1	nt	nt	-1%	nt	-8%[59 µM]	nt
O=C1C(Nc2cccc(O)c2)=C(N2CCCCC2)C(=O)c2ccccc21	-1	-19%	?	32µM*	nt	-3%
CC(C)C(=O)Nc1cccc(C(=O)Nc2nnc(CC(C)(C)C)s2)c1	nt	nt	-12%	nt	-30%[59 µM]	nt
Cc1cc(C)c(Cn2c(=O)n(-c3ccccc3Cl)c(=O)c3c(C)c(C(=O)N(C)C)sc32)c(C)c1	nt	nt	17%	nt	6%[59 µM]	nt
Cc1nnc(SCc2ccc([N+](=O)[O-])cc2)o1	0	3.8µM*	?	-1%	-8%	0%
COc1cc(OC)c(OC)cc1CNCCNC(=O)c1ccco1	-1	-7%	-3%	-1%	10µM*	-1%
Cc1nonc1C(=O)N/N=C/c1ccccc1	0	24µM*	-9%	7%	3%	-3%
COc1ccc(C(=O)NC(=S)Nc2cccnc2)cc1[N+](=O)[O-]	1	-12%	-9%	-2%	?	1%
CCn1cc(C(=O)NC(=S)Nc2ccccc2Br)cn1	1	-6%	15%	-7%	?	-19%
Cc1cc(Br)ccc1NC(=O)C(Cc1ccccc1)NS(=O)(=O)c1ccc(Br)s1 (stereo unspecified)	nt	nt	0%	nt	6%[59 µM]	nt
O=C(NC1CC(=O)N(c2ccc(F)cc2)C1)c1ccco1 (stereo unspecified)	nt	nt	8%	nt	2%[59 µM]	nt
CCCNC(=O)CCc1c(C)nc2nc(CNC(=O)c3ccccc3)nn2c1C	nt	nt	0%	nt	3%[59 µM]	nt
SMILES	CCT modulator	PLK1 PBD inh	VDR inh	Sfp inh	G9a block	Mm-Cpn inhibitor
O=C(C1=C(O)C(=O)N(CCN2CCOCC2)C1c1ccc(F)cc1)c1cccs1 (stereo unspecified)	-2	1%	-2%	3%	71µM*	-3%
Cc1ccc(C(=O)CC(C(=O)O)n2cccn2)cc1 (stereo unspecified)	-1	-1%	-3%	-2%	50µM*	1%
CCOc1ccc(NC(=O)C2CCCN(S(=O)(=O)c3ccc4[nH]c(=O)ccc4c3)C2)cc1 (stereo unspecified)	-1	27µM*	-20%	21%	-8%[59 µM]	-2%
COc1cc(/C=C2/SC(=Nc3ccc(O)cc3)NC2=O)ccc1O	-2	26%	-7%	-12%	nt	1%
CCC(=O)N(Cc1ccco1)c1nc(C(=O)Nc2ccc(Cl)cc2)c(C)s1	-9	?	?	20µM*	?	-24%
O=C(Nc1ccccc1Br)N1CCN2CCCCC2C1 (stereo unspecified)	nt	nt	4%	nt	-23%[59 µM]	nt
S=c1[nH]c2ccccc2n1CCc1ccncc1	2	5%	2%	nt	nt	nt
COc1cccc(C(=O)NCC(c2ccc(N(C)C)cc2)N2CCCC2)c1OC (stereo unspecified)	nt	nt	0%	nt	?	nt
Cc1ccc(OCCN2C(=O)c3ccccc3C2=O)c(C)c1	-4	-5%	5%	2%	99%	0%
CCN(C[C@H]1N[C@@](C)(C(=O)OC)[C@H]2C(=O)N(Cc3ccccc3)C(=O)[C@@H]12)C(=O)c1ccc(F)cc1	-34*	-4%	5%	nt	nt	-1%
CCCNC(=S)Nc1ccc(Oc2ccccc2)cc1	-1	-28%	-11%	-8%	-36%[59 µM]	0%
COc1ccc2c(C(=O)NCCCCO)c(-c3ccc(S(C)(=O)=O)cc3)sc2c1	-2	-30%	0%	nt	nt	-15%
O=C(Cn1nnc2ccccc21)c1ccc(Cl)cc1	-2	-16%	-7%	-3%	nt	0%
CCCN1C(C(=O)c2ccccc2)=C(OC(=O)C(C)(C)C)c2ccccc2S1(=O)=O	nt	nt	10%	nt	-7%[59 µM]	nt
Cc1cc(C)n(CCNC(=O)CC2C(=O)NCCN2Cc2ccccc2C(F)(F)F)n1 (stereo unspecified)	1	-18%	-10%	-5%	45µM*	2%
